In all, about 10,000 compounds went through this assay and about 320 (3.2%) were called active. For the sample, actives were picked, then their nearest neighbours and some compounds at random. Values without a mark were called inactive. Cut-off read from the data, not from the text of the source: active = CPE inhibition mostly above about 9.1% (no sharp cut-off); inactive = mostly below about 7.2%.
Experiment: antivirals protecting cells from dengue CPE – CPE readout, HTS (AID 540333)
Conditions: Dengue virus CPE inhibition in host cells, at 20 µM; active compounds read high

| Compound | CPE inhibition |
| --- | --- |
| CCN(CC)c1ccc(/C=N/NC(=O)c2ccco2)cc1 | 1.16% |
| COc1ccc(-c2c(-c3cc(OC)cc(OC)c3)n(C)c3ccc(-c4cccc5[nH]ccc45)cc23)cc1 | 3.95% |
| COc1ccc([C@@H]2[C@@H]3C(=O)N(C(C)(C)C)C(=O)[C@@H]3[C@]3(C)C(=O)N(c4ccc(C)cc4)C(=O)N23)cc1 | inactive |
| CCOC(=O)C1=C(Nc2ccccc2)CC(C)(O)C(C(=O)OCC)C1c1ccc(Cl)cc1 (stereo not given) | 26.4% (active) |
| C[C@]12C(=O)N(c3ccc(F)cc3)C(=O)N1[C@H]1c3ccccc3OC[C@@H]1[C@H]2c1ccccc1 | 1.73% |
| CC(C)(C)N1C(=O)[C@H]2[C@@H](c3ccc(Br)cc3)N3C(=O)N(c4cccc(Cl)c4)C(=O)[C@@]3(Cc3ccccc3)[C@H]2C1=O | 31.9% (active) |
| COc1cc2c(cc1OC)CN(c1nc(CN3CCOCC3)nc3sc4c(c13)CCC(C)C4)CC2 (stereo not given) | inactive |
| C=CC[C@]12CCc3sccc3C1N(c1ccc(C(=O)OCC)cc1)C2=O (stereo not given in full) | 19.9% (active) |
| CCCc1nc2c(c(=O)c3ccccc3n2C)c(=O)n1-c1ccc(F)cc1 | 1.89% |
| CCOC(=O)c1sc(N/N=C/c2ccccc2)nc1C | 0.925% |
| Cc1ccc(-n2c(SCC(=O)N/N=C/c3ccc(C)s3)nnc2-c2ccccc2)cc1 | 6.83% |
| Cc1ccc(COc2cccc3c2CCN(Cc2ccc(F)cc2)C3=O)cc1 | 23% (active) |
| COc1cc(C(=O)OCC(=O)Nc2ccc(SC(F)F)cc2)cc(OC)c1OC | inactive |
| CCCc1nnc(NC(=O)CCC(=O)N2CCN(C3c4ccccc4-c4ccccc43)CC2)s1 | inactive |
| NNC(=O)c1ccc(COc2cccc3ccccc23)cc1 | 0.845% |
| C[C@]12C(=O)N(c3ccc(C(F)(F)F)cc3)C(=O)N1[C@H]1c3ccccc3OC[C@@H]1[C@H]2c1ccccc1 | 11.2% |
| Cc1cc(C(=O)N2CCN(c3ccc([N+](=O)[O-])cc3)CC2)no1 | inactive |
| CCOc1ccc(S(=O)(=O)c2c(C(=O)c3ccc(C)cc3)cnc3cc4c(cc23)OCCO4)cc1 | 3.02% |
| CC(=O)NN1C(=O)/C(=C/c2ccc(C(C)C)cc2)SC1=S | inactive |
| CCOC(=O)c1ccc(-c2ccc(/C=N/NC(=O)CN(c3ccccc3Cl)S(C)(=O)=O)o2)cc1 | 12.9% (active) |
| CCN1C(=O)[C@@H]2[C@@H](c3ccc(-c4ccc(OC)cc4)cc3)N3CCC[C@@]3(C(=O)OC)[C@@H]2C1=O | 0.355% |
| CCOC(=O)C1=C(C)NC(=S)NC1/C=C/c1ccccc1 (stereo not given) | inactive |
| Cn1c2ccccc2c(=O)c2c(=O)n(C3CCCCC3)c(-c3ccco3)nc21 | 10.4% |
| O=C1[C@@H]2[C@@H]3C[C@@H]([C@H]4ON=C(c5ccc(Cl)cc5)[C@@H]34)[C@@H]2C(=O)N1c1ccc2c(c1)OCO2 | inactive |
| COC(=O)c1c(NC(=O)COC(=O)c2ccc(Cl)cc2[N+](=O)[O-])sc2c1CCCCC2 | 3.41% |
